Test results taken from PubChem BioAssay (NCATS).
Inconclusive results are not listed. Unless noted, calls come from the whole dose curve; as a rule, active = well fitted curve in either direction with a large enough effect (not every such curve was filed as active); inconclusive = small, poorly fitted or top-dose-only effect, or another doubt; inactive = flat fitted curve, though single readings scatter.

Columns and labels:
[1] = AP1 Signaling Pathway (AID 357); settings: ME-180 AP-1-bla reporter, EGF-induced, beta-lactamase ratio, 5 h; at 17.2 µM (top of the series) unless noted; note: % is set by controls: 0 for no effect and ±100 for the full control effect
In short: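 ME-180 cells with beta-lactamase reporter under AP-1 response element, stimulated with EC50 EGF; compounds tested in titration series, 5 h at 37 °C. CCF4 substrate added 2.5 h at room temperature; 460/530 nm emission ratio gave %activity and AC50.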

[2] = NFAT Signaling Pathway (AID 444); settings: Jurkat NFAT-bla M1, carbachol, beta-lactamase ratio, 5 h; at 17.2 µM (top of the series) unless noted;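 note: carbachol stimulus at about its EC50 of 1 µM final; % is set by controls: 0 for no effect and ±100 for the full control effect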
In short: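 Read-out: CCF4 FRET ratio (460 nm/530 nm) after 1 h RT dye loading, used for %activity and AC50 from titration series. Cells: Jurkat NFAT-β-lactamase/M1 line, treated with compound plus 1 uM carbachol for 5 h, 37 °C.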

[3] = Stat Signaling Pathway (AID 446); settings: ME-180 SIE beta-lactamase reporter, IL-6 stimulated, 5 h; at 17.2 µM (top of the series) unless noted;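 note: ME-180 cervical cancer cells given 40 pM IL-6 alongside compound; SIE-controlled beta-lactamase reporter measured as 460/530 nm FRET emission ratio; % is set by controls: 0 for no effect and ±100 for the full control effect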
In short: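 Screening format detects activators and inhibitors alike: ME-180 SIE-bla cells stimulated at 40 pM IL-6 for 5 hrs with compound, then dual-emission beta-lactamase read at 405 nm excitation.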

[4] = target: Glucocorticoid receptor (Homo sapiens) (UniProt P04150); test: GR-GFP Redistribution (AID 450;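 active = compounds whose dose series gives a full or clear partial fitted curve of increased nuclear translocation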; note: potency is the fitted concentration of half-maximal effect)
Sequence of Glucocorticoid receptor (Homo sapiens) (P04150 whole entry, looked up): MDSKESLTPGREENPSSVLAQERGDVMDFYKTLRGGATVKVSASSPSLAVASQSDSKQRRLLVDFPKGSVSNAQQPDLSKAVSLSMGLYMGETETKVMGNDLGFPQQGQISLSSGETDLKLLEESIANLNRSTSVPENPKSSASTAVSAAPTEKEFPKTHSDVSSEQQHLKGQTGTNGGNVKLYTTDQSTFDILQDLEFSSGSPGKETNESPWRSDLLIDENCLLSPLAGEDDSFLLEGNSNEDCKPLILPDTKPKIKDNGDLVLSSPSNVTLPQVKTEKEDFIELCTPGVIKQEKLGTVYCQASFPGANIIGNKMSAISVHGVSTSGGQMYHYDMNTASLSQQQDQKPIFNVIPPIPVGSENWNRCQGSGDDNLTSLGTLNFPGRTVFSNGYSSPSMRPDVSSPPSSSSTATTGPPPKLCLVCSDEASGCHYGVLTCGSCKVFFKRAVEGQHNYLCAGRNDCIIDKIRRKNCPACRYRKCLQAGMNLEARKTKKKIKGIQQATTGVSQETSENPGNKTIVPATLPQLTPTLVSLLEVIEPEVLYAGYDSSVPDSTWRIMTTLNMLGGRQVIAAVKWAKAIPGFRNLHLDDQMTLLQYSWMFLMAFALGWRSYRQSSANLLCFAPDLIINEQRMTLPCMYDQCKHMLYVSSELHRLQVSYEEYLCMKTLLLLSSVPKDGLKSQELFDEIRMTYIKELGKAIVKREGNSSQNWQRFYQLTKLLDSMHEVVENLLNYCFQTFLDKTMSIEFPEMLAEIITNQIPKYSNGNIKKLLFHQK

CCCCOc1ccccc1/C=c1/sc2nc(-c3oc4ccccc4c3C)nn2c1=O
inactive: activity change, negative = inhibition [1] 4.54% | activity change, negative = inhibition [2] -23.5% | activity, negative = inhibition [3] -12.5% | Potency [4] > 20.6 µM

O=C(CN1C(=O)c2ccccc2C1=O)OCN1C(=O)c2ccccc2C1=O
inactive: activity change, negative = inhibition [1] 8.86% | activity change, negative = inhibition [2] -11.6% | activity, negative = inhibition [3] 6.85% | Potency [4] > 20.6 µM

COc1ccc(-n2ncc3c(N4CCC(C(N)=O)CC4)ncnc32)cc1
inactive: activity change, negative = inhibition [1] -0.0678% | activity change, negative = inhibition [2] 6% | activity, negative = inhibition [3] -1.03% | Potency [4] > 20.6 µM

CC(Sc1nc(N2CCCCC2)c2c(c1C#N)CCCC2)C(=O)O (stereo not given)
inactive: activity change, negative = inhibition [1] -9.35% | activity change, negative = inhibition [2] -2.56% | activity, negative = inhibition [3] -20.5% | Potency [4] > 20.6 µM

c1ccc(C2=Nn3c(nnc3-c3ccccn3)SC2)cc1
inactive: activity change, negative = inhibition [1] -4.27% | activity change, negative = inhibition [2] -8.45% | activity, negative = inhibition [3] 5.46% | Potency [4] > 20.6 µM

COCCOC(=O)C1=C(C)NC(SCC(=O)NC(C)(C)C)=C(C#N)C1c1ccco1 (stereo not given)
inactive: activity change, negative = inhibition [1] -20.5% | activity change, negative = inhibition [2] 12.6% | activity, negative = inhibition [3] -8.48% | Potency [4] > 20.6 µM

O=C(C1=C(O)C(=O)N(c2ncccn2)C1c1cccc(Cl)c1)c1ccco1 (stereo not given)
inactive: activity change, negative = inhibition [1] -4.37% | activity change, negative = inhibition [2] 22.6% | activity, negative = inhibition [3] -6.45% | Potency [4] > 20.6 µM

CCCCCc1nc2sc3c(c2c(=O)n1N)CCC3
inactive: activity change, negative = inhibition [1] -5.09% | activity change, negative = inhibition [2] -10.1% | activity, negative = inhibition [3] -13% | Potency [4] > 20.6 µM

Clc1cccc(-c2nn3c(COc4ccccc4)nnc3s2)c1
inactive: activity change, negative = inhibition [1] 6.46% | activity change, negative = inhibition [2] -0.831% | activity, negative = inhibition [3] 17.5% | Potency [4] > 20.6 µM

COc1ccc(C2/C(=C(/O)c3ccccc3)C(=O)C(=O)N2c2ncccn2)cc1OC (stereo not given)
inactive: activity change, negative = inhibition [1] -3.2% | activity change, negative = inhibition [2] -4.09% | activity, negative = inhibition [3] -0.726% | Potency [4] > 20.6 µM

C=CCNc1nc(-c2ccc(O)c(C(N)=O)c2)cs1
inactive: activity change, negative = inhibition [1] -14.5% | activity change, negative = inhibition [2] 25.2% | activity, negative = inhibition [3] -12.3% | Potency [4] > 20.6 µM

CCCCC(CCC(=O)Nc1ccc(C(=O)OCC)cc1)C(=O)O (stereo not given)
inactive: activity change, negative = inhibition [1] -10.4% | activity change, negative = inhibition [2] 8.16% | activity, negative = inhibition [3] 3.27% | Potency [4] > 20.6 µM

CSc1nnc(C)c(=O)[nH]1
inactive: activity change, negative = inhibition [1] -4.3% | activity change, negative = inhibition [2] -8.38% | activity, negative = inhibition [3] 14.8% | Potency [4] > 20.6 µM

CCc1cc2c(=O)c(-c3cscn3)coc2c(CN(C)C)c1O
inactive: activity change, negative = inhibition [1] 26.5% | activity change, negative = inhibition [2] -7.56% | activity, negative = inhibition [3] 10.5% | Potency [4] > 20.6 µM

COC(=O)CN(c1nc(C)cc(OC)n1)S(=O)(=O)c1ccccc1
inactive: activity change, negative = inhibition [1] -9.15% | activity change, negative = inhibition [2] -15.3% | activity, negative = inhibition [3] 8.46% | Potency [4] > 20.6 µM

CC(C(=O)N1CCCCC1)N1C(=O)c2ccccc2C1=O (stereo not given)
inactive: activity change, negative = inhibition [1] 0.952% | activity change, negative = inhibition [2] 8.42% | activity, negative = inhibition [3] 3.42% | Potency [4] > 20.6 µM

CCc1cccc(CC)c1N(COC)C(=O)Cn1nnc2ccccc21
inactive: activity change, negative = inhibition [1] -10.2% | activity change, negative = inhibition [2] 10% | activity, negative = inhibition [3] -3.83% | Potency [4] > 20.6 µM

COC(=O)c1ccc(C2/C(=C(/O)c3ccc(OC)cc3)C(=O)C(=O)N2Cc2ccco2)cc1 (stereo not given)
inactive: activity change, negative = inhibition [1] -4.01% | activity change, negative = inhibition [2] -12% | activity, negative = inhibition [3] -22.4% | Potency [4] > 20.6 µM

Cc1cc(OCC(=O)Nn2cnnc2)ccc1Br
inactive: activity change, negative = inhibition [1] 11.6% | activity change, negative = inhibition [2] -7.1% | activity, negative = inhibition [3] 4.67% | Potency [4] > 20.6 µM

CCCCC(C(=O)O)C(C)CC(=O)Nc1cccc(C(=O)O)c1 (stereo not given)
inactive: activity change, negative = inhibition [1] 5.92% | activity change, negative = inhibition [2] -0.782% | activity, negative = inhibition [3] 12.4% | Potency [4] > 20.6 µM

COC(=O)/C=c1/s/c(=C(\C#N)C(=O)NCc2ccco2)n(-c2ccccc2)c1=O
inactive: activity change, negative = inhibition [1] -2.83% | activity change, negative = inhibition [2] -25.7% | activity, negative = inhibition [3] 5.13% | Potency [4] > 20.6 µM

CC(C)Oc1ccc(Cc2c(O)nc(NCCCN(C)C)[nH]c2=O)cc1
inactive: activity change, negative = inhibition [1] 9.78% | activity change, negative = inhibition [2] 3.21% | activity, negative = inhibition [3] 4.27% | Potency [4] > 20.6 µM

Cc1cc(=O)[nH]c(COc2ccccc2)n1
inactive: activity change, negative = inhibition [1] 3.59% | activity change, negative = inhibition [2] -7.86% | activity, negative = inhibition [3] -2.52% | Potency [4] > 20.6 µM

O=C1CC(c2ccco2)CC(O)=C1C=Nc1cc(Cl)ccc1O (stereo not given)
inactive: activity change, negative = inhibition [1] -23.8% | activity change, negative = inhibition [2] -1.32% | activity, negative = inhibition [3] -10.9% | Potency [4] > 20.6 µM

C=CCOc1nc2c(c(=O)n(Cc3ccc(Cl)cc3)c(=O)n2C)n1C
inactive: activity change, negative = inhibition [1] -10.1% | activity change, negative = inhibition [2] 4.79% | activity, negative = inhibition [3] 9.68% | Potency [4] > 20.6 µM
